The text below walks through data of PubChem BioAssay (NCI).

Molecules are shown by their SMILES. The panel holds about 83,000 compounds, 20% with a hit somewhere; the sample as a whole holds those more often.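 Single-concentration screen, 48 h exposure, 96-well plates. Endpoint: percent growth. Below 10 = active.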 Unmarked numbers belong to inactive results. Activity calls are given as the source filed them.

The test system of this test is HL-60(TB) leukemia. Nature of the test: NCI-60 one-dose screen, 48 h (100 = growth as untreated, 0 = no growth, -100 = all killed). The note with it: 10 µM unless noted.

Turning to `CCOC(=O)c1c(C)nc2c(c1N)/C(=C/c1cc(OC)c(OC)c(OC)c1)C(=O)N2c1ccc(OC)cc1`, the growth is 28.2%.
Then `Nc1c(C(=O)c2ccccc2)sc2nc(-c3cc4ccccc4o3)cc(-c3ccc(Cl)cc3)c12`, with 114%.
On to `CC1C(c2ccccc2)OCCN1C(=S)Nc1ccc(S(=O)(=O)N2CCCCC2)cc1` (configuration not stated), for which the growth was 89.1%.
`COc1ccc(-c2cnc(SCC(=O)Nc3ccc(-c4nc5ccccc5s4)cc3)n2-c2ccc(OC)cc2)cc1`: the growth was 106%.
For the compound `COc1cc(-c2nn(-c3cccc(NC(=O)c4ccc(N5CCOCC5)c(C(F)(F)F)c4)c3)cc2-c2ccncc2)ccc1Cl`, the growth is -8.08% (active).
Next, `c1cnc2n[nH]c(Nc3ncnc4c3sc3ncccc34)c2c1`: 96.8%; `C[PH+](c1nc2ccccc2nc1[PH+](C)C(C)(C)C)C(C)(C)C.C[PH+](c1nc2ccccc2nc1[PH+](C)C(C)(C)C)C(C)(C)C.[Au+].[Cl-]` (configuration not stated): 12%.
